# Legend:
# Assay in all cases: DAPPL (digital affinity profiling via proximity ligation, sequencing); 10 mM Tris-HCl pH 7.5, 50 mM NaCl, 1 mM DTT, 4% glycerol, room temperature, 30 min; GST-TFs on glutathione beads, 16-mer random dsDNA library, 0.1% formaldehyde crosslink after washing; high values mean tight binding
# FLI1 = molecular target: T1, FLI1 (Homo sapiens, UniProt Q01543 1-452); settings: protein: recombinant; tags: N-terminal GST; dsDNA, one strand shown
# T1 sequence: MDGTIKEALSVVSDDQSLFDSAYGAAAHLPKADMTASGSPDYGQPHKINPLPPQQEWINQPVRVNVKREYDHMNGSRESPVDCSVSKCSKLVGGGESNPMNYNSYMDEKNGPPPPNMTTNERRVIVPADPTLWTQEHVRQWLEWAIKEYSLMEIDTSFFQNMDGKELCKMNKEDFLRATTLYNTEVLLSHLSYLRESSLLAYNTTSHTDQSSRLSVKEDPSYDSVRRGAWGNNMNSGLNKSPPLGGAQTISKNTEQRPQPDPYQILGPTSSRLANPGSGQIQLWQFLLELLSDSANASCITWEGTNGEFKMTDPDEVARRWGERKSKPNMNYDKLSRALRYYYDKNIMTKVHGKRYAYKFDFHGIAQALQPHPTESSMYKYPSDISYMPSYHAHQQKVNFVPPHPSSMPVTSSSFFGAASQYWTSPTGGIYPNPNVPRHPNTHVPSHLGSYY
# How it was run: (§1)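 Each value of binding signal is a hexamer's read frequency for a factor divided by the same hexamer's frequency in the tag-only sample. Barcoded, bead-captured GST fusions of human transcription factors made in yeast were pooled with that sample and incubated with 200 nmole of a random double-stranded 16-mer DNA library in Tris/NaCl/DTT/glycerol buffer at room temperature for 30 min. Washing, 0.1% formaldehyde crosslinking, proximity ligation, PCR and Illumina NextSeq500 sequencing followed.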
# ELK1 = molecular target: T2, ELK1 (Homo sapiens, UniProt P19419 1-428); settings: protein: recombinant; tags: N-terminal GST; dsDNA, one strand shown
# T2 sequence: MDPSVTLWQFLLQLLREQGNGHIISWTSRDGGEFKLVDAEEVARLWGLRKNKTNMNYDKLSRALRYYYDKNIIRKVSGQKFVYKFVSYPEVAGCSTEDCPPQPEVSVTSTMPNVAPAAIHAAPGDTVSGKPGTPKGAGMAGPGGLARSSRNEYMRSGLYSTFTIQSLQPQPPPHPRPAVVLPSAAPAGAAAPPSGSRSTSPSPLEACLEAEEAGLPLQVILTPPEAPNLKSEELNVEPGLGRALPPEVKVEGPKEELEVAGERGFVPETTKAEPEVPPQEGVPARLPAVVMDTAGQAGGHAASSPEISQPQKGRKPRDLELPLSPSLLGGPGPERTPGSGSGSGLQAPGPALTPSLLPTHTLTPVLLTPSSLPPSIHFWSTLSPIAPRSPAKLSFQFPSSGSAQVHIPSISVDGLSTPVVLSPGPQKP
# How it was run: as §1
# GABPA = molecular target: T3, GABPA (Homo sapiens, UniProt Q06546 1-454); settings: protein: recombinant; tags: N-terminal GST; dsDNA, one strand shown
# T3 sequence: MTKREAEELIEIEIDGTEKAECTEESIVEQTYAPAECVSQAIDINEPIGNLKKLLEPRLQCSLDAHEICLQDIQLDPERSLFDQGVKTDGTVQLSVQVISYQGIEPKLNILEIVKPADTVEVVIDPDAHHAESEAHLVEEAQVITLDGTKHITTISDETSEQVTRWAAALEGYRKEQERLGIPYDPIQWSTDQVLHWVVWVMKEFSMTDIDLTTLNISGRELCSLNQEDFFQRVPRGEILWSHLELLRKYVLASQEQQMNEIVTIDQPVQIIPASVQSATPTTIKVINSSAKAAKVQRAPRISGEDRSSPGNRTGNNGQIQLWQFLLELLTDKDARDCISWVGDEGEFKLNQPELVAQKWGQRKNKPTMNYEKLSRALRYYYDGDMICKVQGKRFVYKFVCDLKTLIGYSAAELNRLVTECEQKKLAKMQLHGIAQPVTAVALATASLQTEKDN
# How it was run: as §1
# ERG = molecular target: T4, ERG (Homo sapiens, UniProt P11308 1-479); settings: protein: recombinant; tags: N-terminal GST; dsDNA, one strand shown
# T4 sequence: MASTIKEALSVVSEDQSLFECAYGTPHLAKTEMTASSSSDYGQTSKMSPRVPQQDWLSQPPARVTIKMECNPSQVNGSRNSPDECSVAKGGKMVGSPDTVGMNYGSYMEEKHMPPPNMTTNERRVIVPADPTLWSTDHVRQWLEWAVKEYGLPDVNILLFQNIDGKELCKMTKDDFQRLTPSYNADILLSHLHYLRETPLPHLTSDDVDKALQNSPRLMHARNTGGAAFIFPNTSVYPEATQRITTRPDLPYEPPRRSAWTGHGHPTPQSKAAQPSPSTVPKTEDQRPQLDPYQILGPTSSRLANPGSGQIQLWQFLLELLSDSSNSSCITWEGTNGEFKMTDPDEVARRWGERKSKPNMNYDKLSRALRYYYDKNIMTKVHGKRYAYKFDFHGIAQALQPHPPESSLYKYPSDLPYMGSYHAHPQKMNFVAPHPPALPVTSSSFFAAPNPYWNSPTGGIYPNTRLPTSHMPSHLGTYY
# How it was run: as §1
# ELF1 = ELF1 (Homo sapiens, UniProt P32519 1-619); settings: protein: recombinant; tags: N-terminal GST; dsDNA, one strand shown
# How it was run: as §1
# EHF = molecular target: T5, EHF (Homo sapiens, UniProt Q9NZC4 1-300); settings: protein: recombinant; tags: N-terminal GST; dsDNA, one strand shown
# T5 sequence: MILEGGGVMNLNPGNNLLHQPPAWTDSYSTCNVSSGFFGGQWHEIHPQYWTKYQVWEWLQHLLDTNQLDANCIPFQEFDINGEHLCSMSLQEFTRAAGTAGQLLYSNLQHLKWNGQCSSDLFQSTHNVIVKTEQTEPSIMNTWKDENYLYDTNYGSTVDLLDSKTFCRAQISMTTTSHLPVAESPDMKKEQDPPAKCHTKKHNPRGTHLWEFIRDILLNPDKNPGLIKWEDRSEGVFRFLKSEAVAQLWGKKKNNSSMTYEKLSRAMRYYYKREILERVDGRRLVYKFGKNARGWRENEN
# How it was run: as §1
# SPI1 = SPI1 (Homo sapiens, UniProt P17947 1-270); settings: protein: recombinant; tags: N-terminal GST; dsDNA, one strand shown
# How it was run: as §1
# SPIB = SPIB (Homo sapiens, UniProt Q01892 1-262); settings: protein: recombinant; tags: N-terminal GST; dsDNA, one strand shown
# How it was run: as §1
# ELK3 = molecular target: T6, ELK3 (Homo sapiens, UniProt P41970 1-407); settings: protein: recombinant; tags: N-terminal GST; dsDNA, one strand shown
# T6 sequence: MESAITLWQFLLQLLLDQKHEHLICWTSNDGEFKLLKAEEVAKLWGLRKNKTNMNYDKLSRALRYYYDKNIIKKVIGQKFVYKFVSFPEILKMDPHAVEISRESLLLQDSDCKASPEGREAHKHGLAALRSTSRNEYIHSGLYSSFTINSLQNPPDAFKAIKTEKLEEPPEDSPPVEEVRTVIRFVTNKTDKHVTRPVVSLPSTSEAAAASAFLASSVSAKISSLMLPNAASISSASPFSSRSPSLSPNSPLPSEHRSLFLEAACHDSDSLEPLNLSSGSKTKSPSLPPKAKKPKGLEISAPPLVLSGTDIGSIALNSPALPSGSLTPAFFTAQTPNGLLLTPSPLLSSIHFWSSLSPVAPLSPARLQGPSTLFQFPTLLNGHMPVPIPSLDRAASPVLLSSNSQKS
# How it was run: as §1
# FEV = molecular target: T7, FEV (Homo sapiens, UniProt Q99581 1-238); settings: protein: recombinant; tags: N-terminal GST; dsDNA, one strand shown
# T7 sequence: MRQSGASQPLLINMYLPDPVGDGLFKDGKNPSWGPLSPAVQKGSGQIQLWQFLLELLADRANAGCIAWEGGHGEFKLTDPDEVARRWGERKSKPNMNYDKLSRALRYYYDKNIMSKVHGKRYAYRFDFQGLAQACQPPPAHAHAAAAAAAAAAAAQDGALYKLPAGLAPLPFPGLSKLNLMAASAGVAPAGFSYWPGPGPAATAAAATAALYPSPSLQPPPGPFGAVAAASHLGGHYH
# How it was run: as §1
# ETV5 = ETV5 (Homo sapiens, UniProt P41161 1-510); settings: protein: recombinant; tags: N-terminal GST; dsDNA, one strand shown
# How it was run: as §1
# HSF1 = HSF1 (Homo sapiens, UniProt Q00613 1-529); settings: protein: recombinant; tags: N-terminal GST; chain copies: 3; dsDNA, one strand shown
# How it was run: as §1
# SPIC = molecular target: T8, SPIC (Homo sapiens, UniProt Q8N5J4 1-248); settings: protein: recombinant; tags: N-terminal GST; dsDNA, one strand shown
# T8 sequence: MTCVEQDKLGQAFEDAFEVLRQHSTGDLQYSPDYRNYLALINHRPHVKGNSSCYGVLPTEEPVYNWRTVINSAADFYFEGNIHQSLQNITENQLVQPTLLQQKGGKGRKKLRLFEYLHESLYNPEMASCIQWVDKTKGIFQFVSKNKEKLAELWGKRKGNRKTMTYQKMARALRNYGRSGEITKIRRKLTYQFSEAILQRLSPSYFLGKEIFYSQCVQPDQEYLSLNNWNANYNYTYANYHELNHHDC
# How it was run: as §1
# ELF4 = ELF4 (Homo sapiens, UniProt Q99607 1-663); settings: protein: recombinant; tags: N-terminal GST; dsDNA, one strand shown
# How it was run: as §1
# ELK4 = molecular target: T9, ELK4 (Homo sapiens, UniProt P28324-2 1-405); settings: protein: recombinant; tags: N-terminal GST; dsDNA, one strand shown
# T9 sequence: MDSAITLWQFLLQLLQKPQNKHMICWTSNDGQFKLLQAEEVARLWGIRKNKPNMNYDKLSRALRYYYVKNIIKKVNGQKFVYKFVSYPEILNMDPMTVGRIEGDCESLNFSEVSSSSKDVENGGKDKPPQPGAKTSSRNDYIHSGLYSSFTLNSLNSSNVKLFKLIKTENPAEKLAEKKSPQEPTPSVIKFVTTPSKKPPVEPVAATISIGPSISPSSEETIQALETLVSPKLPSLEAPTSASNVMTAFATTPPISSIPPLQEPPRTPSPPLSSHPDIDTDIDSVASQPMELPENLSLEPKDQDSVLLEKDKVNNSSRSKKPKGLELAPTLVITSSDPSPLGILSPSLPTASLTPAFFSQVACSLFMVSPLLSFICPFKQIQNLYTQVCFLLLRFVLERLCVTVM
# How it was run: as §1
# ETV2 = molecular target: T10, ETV2 (Homo sapiens, UniProt O00321 1-342); settings: protein: recombinant; tags: N-terminal GST; dsDNA, one strand shown
# T10 sequence: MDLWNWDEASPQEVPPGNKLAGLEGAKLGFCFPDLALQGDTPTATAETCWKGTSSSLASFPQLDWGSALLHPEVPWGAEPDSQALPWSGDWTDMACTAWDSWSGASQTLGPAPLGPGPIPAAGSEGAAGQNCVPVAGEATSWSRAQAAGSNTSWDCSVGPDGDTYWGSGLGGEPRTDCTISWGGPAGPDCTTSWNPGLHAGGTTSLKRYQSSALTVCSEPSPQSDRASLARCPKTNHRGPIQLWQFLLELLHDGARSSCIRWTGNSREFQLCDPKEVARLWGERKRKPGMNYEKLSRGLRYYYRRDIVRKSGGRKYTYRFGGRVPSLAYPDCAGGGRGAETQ
# How it was run: as §1
# ELF3 = molecular target: T11, ELF3 (Homo sapiens, UniProt P78545 1-371); settings: protein: recombinant; tags: N-terminal GST; dsDNA, one strand shown
# T11 sequence: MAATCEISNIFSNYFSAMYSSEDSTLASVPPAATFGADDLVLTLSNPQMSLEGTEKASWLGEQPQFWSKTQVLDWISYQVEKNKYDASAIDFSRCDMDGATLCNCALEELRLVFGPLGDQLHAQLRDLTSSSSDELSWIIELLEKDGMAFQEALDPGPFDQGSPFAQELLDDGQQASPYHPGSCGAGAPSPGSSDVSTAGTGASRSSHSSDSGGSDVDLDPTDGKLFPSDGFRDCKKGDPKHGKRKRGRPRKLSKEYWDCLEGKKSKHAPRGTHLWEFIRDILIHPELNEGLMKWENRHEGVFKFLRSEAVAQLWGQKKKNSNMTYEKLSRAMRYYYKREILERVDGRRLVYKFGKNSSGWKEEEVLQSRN
# How it was run: as §1
# ETV1 = ETV1 (Homo sapiens, UniProt P50549 1-477); settings: protein: recombinant; tags: N-terminal GST; dsDNA, one strand shown
# How it was run: as §1
# Chain of ELF4 (Q99607 whole entry): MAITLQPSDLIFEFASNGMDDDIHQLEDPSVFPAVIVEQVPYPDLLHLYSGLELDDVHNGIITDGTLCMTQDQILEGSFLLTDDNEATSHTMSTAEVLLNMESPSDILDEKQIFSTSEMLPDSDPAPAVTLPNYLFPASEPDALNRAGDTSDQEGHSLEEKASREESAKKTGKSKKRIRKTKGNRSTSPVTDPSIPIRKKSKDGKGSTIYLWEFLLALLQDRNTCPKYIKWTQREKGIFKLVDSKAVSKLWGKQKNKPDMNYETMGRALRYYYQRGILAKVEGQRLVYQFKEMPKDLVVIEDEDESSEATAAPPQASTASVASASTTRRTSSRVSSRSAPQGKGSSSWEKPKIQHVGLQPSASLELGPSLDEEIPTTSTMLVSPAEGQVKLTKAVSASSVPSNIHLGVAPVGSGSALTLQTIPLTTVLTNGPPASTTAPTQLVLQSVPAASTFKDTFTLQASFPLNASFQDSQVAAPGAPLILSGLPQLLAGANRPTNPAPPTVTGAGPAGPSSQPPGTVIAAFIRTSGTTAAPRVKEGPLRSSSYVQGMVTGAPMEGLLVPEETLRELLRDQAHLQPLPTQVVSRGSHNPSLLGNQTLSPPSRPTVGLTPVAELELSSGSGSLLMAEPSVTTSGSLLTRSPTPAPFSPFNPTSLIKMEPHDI
# Chain of HSF1 (Q00613 whole entry): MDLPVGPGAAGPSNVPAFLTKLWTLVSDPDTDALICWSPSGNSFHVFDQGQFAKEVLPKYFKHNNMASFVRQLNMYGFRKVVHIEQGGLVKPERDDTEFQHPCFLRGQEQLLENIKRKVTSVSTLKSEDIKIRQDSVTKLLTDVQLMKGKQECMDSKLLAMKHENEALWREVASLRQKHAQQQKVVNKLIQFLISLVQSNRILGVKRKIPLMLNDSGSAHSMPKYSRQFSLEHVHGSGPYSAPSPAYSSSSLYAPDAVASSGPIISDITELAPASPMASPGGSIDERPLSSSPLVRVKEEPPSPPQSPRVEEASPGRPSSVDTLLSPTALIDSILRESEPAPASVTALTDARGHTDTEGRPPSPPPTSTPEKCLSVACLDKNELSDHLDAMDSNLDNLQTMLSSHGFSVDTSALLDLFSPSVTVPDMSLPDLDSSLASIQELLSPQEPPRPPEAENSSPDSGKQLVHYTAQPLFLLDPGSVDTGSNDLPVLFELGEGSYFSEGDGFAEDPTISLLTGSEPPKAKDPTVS
# Chain of ETV1 (P50549 whole entry): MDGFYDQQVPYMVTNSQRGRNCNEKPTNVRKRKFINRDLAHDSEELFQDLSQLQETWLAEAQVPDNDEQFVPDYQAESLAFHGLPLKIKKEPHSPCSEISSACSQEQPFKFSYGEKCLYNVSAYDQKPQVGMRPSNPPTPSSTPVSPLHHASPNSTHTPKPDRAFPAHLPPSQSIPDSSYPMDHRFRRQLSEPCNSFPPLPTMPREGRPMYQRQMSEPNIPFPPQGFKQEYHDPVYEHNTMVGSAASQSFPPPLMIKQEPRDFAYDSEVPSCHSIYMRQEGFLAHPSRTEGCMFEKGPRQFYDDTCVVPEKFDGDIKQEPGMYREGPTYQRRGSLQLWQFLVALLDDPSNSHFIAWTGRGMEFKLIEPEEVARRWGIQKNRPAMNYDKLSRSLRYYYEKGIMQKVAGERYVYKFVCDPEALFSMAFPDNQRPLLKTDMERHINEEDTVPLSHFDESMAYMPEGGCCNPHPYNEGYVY
# Chain of ELF1 (P32519 whole entry): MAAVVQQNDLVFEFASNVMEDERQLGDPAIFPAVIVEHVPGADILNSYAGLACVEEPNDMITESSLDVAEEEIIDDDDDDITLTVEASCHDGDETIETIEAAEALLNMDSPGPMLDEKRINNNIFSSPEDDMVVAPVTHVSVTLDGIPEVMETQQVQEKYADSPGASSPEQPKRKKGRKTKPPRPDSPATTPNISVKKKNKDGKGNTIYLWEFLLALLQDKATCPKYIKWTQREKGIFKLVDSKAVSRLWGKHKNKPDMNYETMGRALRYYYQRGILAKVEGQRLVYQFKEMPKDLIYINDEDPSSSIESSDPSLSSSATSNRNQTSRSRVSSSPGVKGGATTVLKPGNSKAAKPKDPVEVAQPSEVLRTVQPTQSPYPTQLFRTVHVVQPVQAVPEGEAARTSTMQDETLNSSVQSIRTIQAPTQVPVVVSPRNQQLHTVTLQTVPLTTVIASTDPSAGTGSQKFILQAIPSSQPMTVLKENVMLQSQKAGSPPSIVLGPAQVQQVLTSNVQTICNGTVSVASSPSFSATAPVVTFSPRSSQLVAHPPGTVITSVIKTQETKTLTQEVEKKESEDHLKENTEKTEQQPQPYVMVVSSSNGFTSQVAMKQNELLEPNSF
# Chain of SPIB (Q01892 whole entry): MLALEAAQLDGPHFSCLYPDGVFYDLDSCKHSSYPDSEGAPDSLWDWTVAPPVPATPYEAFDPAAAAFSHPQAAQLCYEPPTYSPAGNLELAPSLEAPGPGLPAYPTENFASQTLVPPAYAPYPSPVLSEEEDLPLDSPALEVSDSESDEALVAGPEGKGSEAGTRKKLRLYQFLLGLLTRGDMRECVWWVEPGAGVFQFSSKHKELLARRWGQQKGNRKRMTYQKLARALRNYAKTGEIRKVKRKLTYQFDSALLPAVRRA
# Chain of ETV5 (P41161 whole entry): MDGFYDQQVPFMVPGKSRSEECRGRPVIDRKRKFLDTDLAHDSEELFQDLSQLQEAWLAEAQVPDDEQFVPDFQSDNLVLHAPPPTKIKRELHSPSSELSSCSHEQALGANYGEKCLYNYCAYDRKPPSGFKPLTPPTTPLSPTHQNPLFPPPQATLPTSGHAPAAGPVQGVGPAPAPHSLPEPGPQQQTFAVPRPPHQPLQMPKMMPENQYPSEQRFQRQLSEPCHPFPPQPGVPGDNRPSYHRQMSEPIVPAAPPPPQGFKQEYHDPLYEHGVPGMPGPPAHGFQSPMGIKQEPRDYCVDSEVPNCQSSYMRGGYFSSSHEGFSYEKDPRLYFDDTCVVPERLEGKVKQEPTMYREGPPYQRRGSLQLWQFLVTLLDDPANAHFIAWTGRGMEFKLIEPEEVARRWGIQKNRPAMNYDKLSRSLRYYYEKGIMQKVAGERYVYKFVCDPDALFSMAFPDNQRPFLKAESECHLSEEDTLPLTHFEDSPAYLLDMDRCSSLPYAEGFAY
sequence,measurement,setting,value
CGCTCC,binding signal,FLI1,"1.37 fold enrichment (6-mer frequency, TF over GST control)"
same,binding signal,ELK1,"1.28 fold enrichment (6-mer frequency, TF over GST control)"
same,binding signal,GABPA,"1.37 fold enrichment (6-mer frequency, TF over GST control)"
same,binding signal,ERG,"1.33 fold enrichment (6-mer frequency, TF over GST control)"
same,binding signal,ELF1,"1.31 fold enrichment (6-mer frequency, TF over GST control)"
same,binding signal,EHF,"1.24 fold enrichment (6-mer frequency, TF over GST control)"
same,binding signal,SPI1,"1.29 fold enrichment (6-mer frequency, TF over GST control)"
same,binding signal,SPIB,"1.36 fold enrichment (6-mer frequency, TF over GST control)"
same,binding signal,ELK3,"1.37 fold enrichment (6-mer frequency, TF over GST control)"
same,binding signal,FEV,"1.34 fold enrichment (6-mer frequency, TF over GST control)"
same,binding signal,ETV5,"1.31 fold enrichment (6-mer frequency, TF over GST control)"
same,binding signal,HSF1,"1.09 fold enrichment (6-mer frequency, TF over GST control)"
same,binding signal,SPIC,"1.33 fold enrichment (6-mer frequency, TF over GST control)"
same,binding signal,ELF4,"1.38 fold enrichment (6-mer frequency, TF over GST control)"
same,binding signal,ELK4,"1.41 fold enrichment (6-mer frequency, TF over GST control)"
same,binding signal,ETV2,"1.36 fold enrichment (6-mer frequency, TF over GST control)"
same,binding signal,ELF3,"1.3 fold enrichment (6-mer frequency, TF over GST control)"
same,binding signal,ETV1,"1.26 fold enrichment (6-mer frequency, TF over GST control)"
